The campaign covered roughly 120,000 compounds. Fewer than 10 were called active. Roughly 4% stayed inconclusive and do not appear here. The call rests on the fitted dose curve; in most records, active means well fitted curve in the direction sought with a large enough effect in the signal ratio (not every such curve was filed as active); inconclusive means small, poorly fitted or top-dose-only effect, or a change in a side signal; inactive means no such curve, though single readings can be large or run the other way; the % refers to the signal ratio. The list is a sample of the results.
Each compound was assayed against Inositol monophosphatase 1 (Rattus norvegicus) (UniProt P97697) (assay: qHTS Assay for Identifying the Cell-Membrane Permeable IMPase Inhibitors). Details: CHO-M1 cells, HTRF TR-FRET ratio; series mostly up to 46.1 µM.
Chain of Inositol monophosphatase 1 (Rattus norvegicus) (P97697 whole entry, looked up): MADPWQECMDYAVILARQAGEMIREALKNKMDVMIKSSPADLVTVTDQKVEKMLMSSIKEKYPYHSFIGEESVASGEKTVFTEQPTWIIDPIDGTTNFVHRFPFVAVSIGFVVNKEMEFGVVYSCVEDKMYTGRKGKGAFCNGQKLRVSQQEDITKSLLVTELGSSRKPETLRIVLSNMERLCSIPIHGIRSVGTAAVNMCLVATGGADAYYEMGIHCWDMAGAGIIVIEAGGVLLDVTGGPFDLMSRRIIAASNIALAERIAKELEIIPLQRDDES
Text: NCGC IMPase Assay Overview
Lithium has been widely used for the treatment of bipolar disorder. But lithium has a narrow therapeutic index and it can cause side effects such as thirst, weight gain, tremor, polyuria and memory problems. Although the mechanism for lithium action in treatment of bipolar disorder is still not fully understood, inhibition of inositol monophosphatase (IMPase) and the subsequent depletion of the inositol pool in living cells have been implicated as the primary therapeutic benefit of lithium therapy. Therefore, a selective IMPase inhibitor with reduced side effects might be a good drug candidate to replace lithium for the treatment of bipolar disorder. Several IMPase inhibitors have been discovered previously. However, they are not suitable for therapeutic use because of their poor cell membrane penetrability or oral bioavailability; the development of new cell-permeable IMPase inhibitors is needed.
IMPase catalyzes the hydrolysis of inositol-1-phosphate (IP1) to release free inositol. Binding of an agonist to a Gq coupled GPCR results in the activation of PLC, which hydrolyzes the PIP2 to form inositol-1,4,5-trisphosphate (IP3) and diacyl glycerol (DAG). While DAG activates protein kinase C (PKC), IP3 triggers the elevation of intracellular free Ca2+. The IP3 is very rapidly inactivated by hydrolysis to IP2, IP1 and then inositol by a series of enzymes including IMPase. Free inositols are used for synthesis of PI and thus start another inositol cycle.
To identify new cell-permeable IMPase inhibitors, we developed a cell-based IMPase assay in which the cytosolic IP1 is measured by a time-resolved fluorescence resonance energy transfer (TR-FRET) assay. In this assay, an IP1 specific antibody is used to detect the labeled IP1 tracer. When the cell lysate contains the elevated IP1 due to the inhibition of IMPase, the TR-FRET between the labeled antibody and IP1 tracer is disrupted resulting in a reduction in the total signal. Since the TR-FRET is used, this cell-based assay is a homogenous assay without cell wash and medium change that is suitable for assay miniaturization and HTS.
NCGC IMPase Assay Protocol Summary
A Chinese hamster ovary (CHO) cell line stably expressing the M1 receptor (CHO-M1) was obtained from ATCC and maintained in F-12 Kaighn's media (Invitrogen, Carlsbad, CA, 21127) supplemented with 10 % FBS, 100 units/ml penicillin, 100 ug/ml streptomycin and 250 ug/ml geneticin at 37C, 5% CO2 in a humidified atmosphere. Before the assay, aliquots of cells were frozen and stored at -135C. The assay was performed in 1536-well format. Data are reported for both the ratio of the two emission wavelengths, and also for the component 'donor' channel, Em2=620. […] AC50 values were determined from concentration-response data modeled with the standard Hill equation.
IMPase 1536-well assay protocol:
(1) Plate 4 ul/well (2000 cells) of cell suspension from frozen CHO-M1 Cells in white, tissue culture treated 1536-well plates that are cultured at 37C, 5 % CO2 for 16 to 30 hours.
(2) Add 23 nl/well of compound in DMSO solution. The final titration for each compound was between 0.6 nM and 46 uM.
(3) Add 1 ul of carbachol (50 uM in stimulation buffer containing10mM HEPES, 1mM CaCl2, 0.5 mM MgCl2, 4.2 mM KCl, 146 mM NaCl, 5.5 mM glucose, 50mM LiCl, pH 7.4.
(4) Incubation at 37C, 5 % CO2 for 30 min.
(5) Add 1 ul/well of d2-conjugated IP1 (d2-IP1) and 1 ul/well of Eu+ cryptate conjugated anti-IP1 antibody (Eu+-Ab) prepared in the cell lysis buffer, both from the IP-One kit (Cisbio, MA).
(6) Incubate at room temperature for 10 minutes.
(7) Detect the assay plate (Ex = 320, Em1 =665 and Em2 620) in a ViewLux plate reader.
inositol monophosphatase, IMPase, IMPase inhibitor, lithium, bipolar disorder, IP-One, HTRF, qHTS, NIH roadmap, NCGC
Note: In the gene ID and protein GI references for this assay, rat IMPase is referenced instead of hampster as hamster accession numbers were not available.
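Further: higher means more IMPase inhibition seen as more IP1 and lower FRET ratio.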

outcome, inactive:
O=C(Nc1ccc(O)c(-c2nc3ccccc3o2)c1)c1ccc(-c2cccc(Cl)c2)o1
CC1CCCCN1CC(=O)N1CCCc2c1c(=O)oc1ccc(OCc3ccccc3)cc21 (configuration not stated)
COc1ccc(C2(Nc3cccc(F)c3)C(=O)c3ccccc3C2=O)cc1
Cc1ccc(C(=O)CSc2nc(-c3ccccc3)nc3c2CCCC3)c(C)c1
CCOc1ccc(S(=O)(=O)N/N=C(\C)c2ccc(Cl)c(Cl)c2Cl)cc1
Cc1ccc(C(=O)CC2(O)C(=O)N(CCc3ccccc3)c3ccc(Br)cc32)cc1 (configuration not stated)
COc1ccc2oc(-c3cccc(NC(=O)CSc4ccc(Cl)cc4)c3)nc2c1
CCCC(=O)Nc1ccc2oc(-c3ccc(O)c(Br)c3)nc2c1
COc1cccc(C(=O)Nc2ccc3oc(-c4ccc5ccccc5c4)nc3c2)c1
Cc1cccc(C(CC(=O)NCC2(c3ccccc3)CCCC2)c2ccccc2)c1O (configuration not stated)
Cc1ccc(OCC(=O)Nc2ccccc2Sc2ccc(Cl)cc2)c([N+](=O)[O-])n1
CN(C(=O)CSc1nnc(-c2n[nH]c3ccccc23)o1)c1ccccc1
CC(=O)NC(Cc1ccccc1)C(=O)NC1CCN(c2ncccc2[N+](=O)[O-])CC1 (configuration not stated)
COc1ccc(/C=C/C(=O)OCC(=O)NCc2cccs2)cc1OC
COc1ccc(S(=O)(=O)Nc2cc3c(C(=O)OC(C)C)c(C)oc3c3ccccc23)cc1
CCOC(=O)c1c(C)oc2ccc(N(C(=O)c3ccncc3)S(=O)(=O)c3ccc(CC)cc3)cc12
CCCCOC(=O)/C(C#N)=C/c1ccc(-c2cccc(C(F)(F)F)c2)o1
CCc1ccccc1NC(=O)CSc1nc(C)c(C(=O)Nc2ccccc2)c(-c2ccc(Cl)cc2)c1C#N
Oc1ccccc1-c1nc(/C=C/c2ccc(F)cc2)no1
COc1ccc(NC(=O)CSC2=Nc3ccccc3C3=NC(CC(=O)NCc4ccccc4OC)C(=O)N23)cc1Cl (configuration not stated)
COc1ccc(C(C(=O)NC2CCCCC2)N(C(=O)CCl)c2ccccc2Cl)cc1 (configuration not stated)
COc1ccc(S(=O)(=O)NCCc2cc3ccc(C)c(C)c3[nH]c2=O)cc1
COc1ccc2c(CN3CCN(S(=O)(=O)c4cccs4)CC3)cc(=O)oc2c1
CC(=O)Nc1ccc(NC(=O)CSc2nnc3c4cc(Br)ccc4n(C)c3n2)cc1
CCc1ccccc1NS(=O)(=O)c1ccc2nc(-c3ccccc3)[nH]c2c1
COC(=O)c1ccc(-c2nc3cc(NC(C)=O)ccc3o2)cc1
CCCOc1ccc(NC(=O)C2OC3OC(C)(C)OC3C3OC(C)(C)OC23)cc1 (configuration not stated)
O=C(Nc1nnc(SCc2ccccc2Cl)s1)c1cccc([N+](=O)[O-])c1
CC1=C(C(=O)OCc2ccc(C)cc2)C(c2c(Cl)cccc2Cl)CC(=O)N1 (configuration not stated)
CC(C)Cn1c(-c2ccc(S(=O)(=O)N3CCOCC3)cc2)csc1=Nc1cc(Cl)ccc1Cl
CN(Cc1cccs1)C(=O)Cc1c[nH]c2ccccc12
CCC(C)c1ccc2oc(-c3ccc(NC(=O)c4cc5ccccc5o4)cc3)nc2c1 (configuration not stated)
Cc1cc2nc(-c3ccc(NC(=O)c4cc5ccccc5o4)cc3)oc2cc1C
COc1cc(C2c3c(oc4ccccc4c3=O)C(=O)N2c2nc(C)c(C)s2)ccc1O (configuration not stated)
COc1ccc(C)cc1N(CC(=O)N1CCC(C)CC1)S(=O)(=O)c1ccc(C)cc1
Cc1ccc(-c2cc(C(F)(F)F)c(C#N)c(SCC(=O)Nc3ccccc3)n2)cc1
CN(C)c1ccc(/C=N/N(Cc2ccccc2)c2ccccc2)cc1
CC(=O)NC1C(Oc2ccc(C)cc2)OC2COC(c3ccco3)OC2C1O (configuration not stated)
COCCNC(=O)CSc1nc(-c2ccccc2)[nH]c1-c1ccc(C)cc1
CCOc1ccc(/C=N/NC(N)=S)cc1
O=C(CSc1nc(-c2cccc(F)c2)[nH]c1-c1ccccc1)Nc1ccc2c(c1)OCO2
CCc1cccc(C)c1Nc1c(-c2ccc(N(C)C)cc2)nc2ncccn12
Cc1nnc(SCC(=O)N2CCOCC2)[nH]c1=O
Cc1cc([N+](=O)[O-])ccc1NC(=O)C1CCCO1 (configuration not stated)
CCCn1c(NCc2ccc(N(CC)CC)cc2)nc2ccccc21
COc1ccc(Cl)cc1NC(=O)NCC1CCN(Cc2ccccc2F)CC1
Cc1cc2ccccc2n1CCNC(=O)c1ccc(F)cc1
CN(C)CCCO/N=C(\c1ccccc1)c1ccncc1
CCCCNC(=O)CSc1nc2ccc(NC(=O)CSc3nnc(N)s3)cc2s1
CCOC(=O)c1cc(NC(=O)c2ccc(F)cc2)c(=O)n2c1oc1ccccc12
Cn1c(=O)[nH]c(=O)c2c1nc(NCCc1ccccc1)n2Cc1ccc(F)cc1
COc1ccc(NC(=O)c2ccco2)cc1NC(=O)COc1ccc(C)c(C)c1
CCN(c1ccc(NC(=O)COC(=O)CCc2nc3ccccc3n2-c2ccccc2)cc1)C(C)C
COC(=O)c1c(NC(=O)CN2C(=O)NC(CCc3ccccc3)C2=O)sc2c1CCCCC2 (configuration not stated)
Cn1c(=O)c2c(nc(NCCc3ccccc3)n2Cc2ccccc2Br)n(C)c1=O
COc1ccccc1CNC(=O)CN1CCC(n2cnc3cc(F)ccc32)CC1
Cc1ccc(NC2=C(c3ccc(C(F)(F)F)cc3)C(=O)c3ccccc32)cc1F
CCOC(=O)c1cnc2c(C)cc(C)cc2c1Nc1ccc(N2CCOCC2)cc1
CC(=O)Nc1ccc(Nc2c([N+](=O)[O-])cc(S(C)(=O)=O)cc2[N+](=O)[O-])cc1
COc1cccc(NC(=O)C(Sc2nc3ccccc3c(=O)n2CC(C)C)c2ccccc2)c1 (configuration not stated)
CC(C)c1ccc(S(=O)(=O)Nc2ccc(O)c(Sc3nc4ccccc4s3)c2)cc1
COc1ccc(CCNC(=O)CSc2nc(-c3ccc(OC)c(OC)c3)ccc2C#N)cc1
COc1ccc(C(=O)COC(=O)CCCC(=O)Nc2cc(C(F)(F)F)ccc2Cl)cc1
COc1cc(C(=O)N(Cc2ccc(C(C)C)cc2)C2CCS(=O)(=O)C2)cc(OC)c1OC (configuration not stated)
CCCC(=O)Nc1cc2nn(-c3ccccc3)nc2cc1C
Cc1ccc2oc3c(c(=O)c2c1)C(c1ccc(O)cc1)N(Cc1ccc2c(c1)OCO2)C3=O (configuration not stated)
Cc1[nH]c2ccccc2c1/C=N/NC(=O)CNC(=O)c1ccc2c(c1)OCO2
Cc1ccccc1NC(=O)CSC1=NCCN1
COc1ccccc1OCCCn1c(-c2ccc(Cl)cc2)nc2ccccc2c1=O
Cc1cc(C)c[n+](-c2nc3ccccc3nc2[N-]S(=O)(=O)c2cccs2)c1
CC1CCCN(Cc2c(O)ccc3c(=O)c(Oc4ccc(C(C)(C)C)cc4)c(C(F)(F)F)oc23)C1 (configuration not stated)
CCn1c(=O)c(=O)n(CC)c2cc(N3CCCCC3)c(NC(=O)c3cccc(F)c3)cc21
COc1cccc(CNC(=O)CCc2nc(-c3ccc(C)cc3)no2)c1
COc1cc(OC)c(C2C=C(C(=O)O)Nc3ncnn32)cc1OC (configuration not stated)
CCCn1c(N)c(C(=O)CSc2nnc(-c3cccnc3)n2-c2ccc(C)cc2C)c(=O)[nH]c1=O
CCCCCC(=O)NC(=S)NNC(=O)c1ccc([N+](=O)[O-])cc1
CCOC(=O)c1c(-c2ccc(OC)cc2)oc2ccc(OCc3ccc(C(=O)OC)cc3)cc12
CC(C)c1ccc(OCC(=O)N(Cc2ccc(N(C)C)cc2)C2CCS(=O)(=O)C2)cc1 (configuration not stated)
CCN(C(=O)Cn1cc(S(=O)(=O)N2CCN(c3ccccc3F)CC2)c2ccccc2c1=O)c1ccc(C)c(C)c1
Cc1nn(Cc2ccc(Cl)cc2)c(Cl)c1/C=N/NC(=O)CNc1ccccc1F
CC(C)(C)c1ccc(C(=O)NCc2nnc(SCC(=O)N3CCCc4ccccc43)n2-c2ccccc2)cc1
COc1ccccc1N1CCN(CC(=O)NC(=O)NCc2ccco2)CC1
CC(=O)N1CCN(CC(=O)Nc2ccc(SC(F)F)cc2)CC1
Cc1ccc(Cl)cc1NC(=O)/C(C#N)=C\c1cn(Cc2ccc(F)cc2)c2ccccc12
COc1ccc(NS(=O)(=O)c2ccc(NC(=S)NC(=O)/C=C/c3ccc(C)cc3)cc2)nn1
N#CCOc1ccc(C2=NO[C@@H]3[C@@H]4C[C@@H]([C@H]5C(=O)N(c6ccc7c(c6)OCO7)C(=O)[C@@H]45)[C@H]23)cc1
Cc1ccc(S(=O)(=O)c2nc(-c3cccs3)oc2N2CCCCC2)cc1
CCCCn1c(=O)c(CCC(=O)OCC(=O)Nc2ccc(C)c(Cl)c2)nc2ccccc21
Cc1c(Cl)cccc1NC(=O)Cn1cc(C(=O)c2cccs2)c2ccccc21
O=C(CCc1ccc(S(=O)(=O)N2CCOCC2)cc1)NN=C1CCCCCCC1
Cc1ccc(CN2C(=O)SC(Nc3ccccc3)C2=O)cc1 (configuration not stated)
COc1ccc(CCNC(=O)/C(C#N)=C2\N=C(NC(=O)c3cccs3)c3ccccc32)cc1
CCc1c(C)sc(NC(=O)C2c3ccccc3Oc3ccccc32)c1C(=O)OC(C)C
COc1ccc(/C(C)=N/Nc2cc(C(F)(F)F)ccc2Cl)c(OC)c1
Cc1ccccc1-c1nc2cc(NC(=O)c3cccc(OCCC(C)C)c3)ccc2o1
CCCc1c(C)nc2c(Br)cccc2c1Cl
CCCCCNC(=O)c1cccnc1SCC(=O)Nc1ccccc1OC
